Assay outcomes: PubChem BioAssay, National Center for Advancing Translational Sciences (NCATS)
Rows were chosen to be rich in hits. Some 10% of all compounds tested hit in one or more screens of this group.
LMNA splice mod: qHTS Assay for Modulators of Lamin A Splicing | 200,000 compounds, 0.01% hits | HeLa LMNA splicing GFP/RFP minigene ratio, 48 h | Potency, µM (highest dose often 46.1 µM), inactives show at the highest dose ratio change, negative = inhibition, actives largely listed as inhibitors | AID 1487, 2009; active = well fitted inhibition curve with a large enough effect in the signal ratio, with a control signal flat, not every such curve was filed as active; inconclusive = small, poorly fitted or top-dose-only effect, or effect the other way, or a change in a side signal; the % refers to the signal ratio; also: potency is read from the fitted curve at half-maximal effect
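Read-out is the ratio of GFP to DsRed2 object intensity, acquired by 488 nm laser-scanning cytometry on HeLa lamin A-EGFP minigene reporter cells. Compound incubation 48 hrs at 37 °C in Opti-MEM with 2% FBS; DMSO 0.5% final.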
PNC assembly inh: High Content Assay for Compounds that inhibit the Assembly of the Perinucleolar Compartment; activity change (PNC), negative = inhibition, % at 10 µM; AID 2417, 2010; PC3M PTB-GFP, PNC prevalence imaging, 16 h; hits give low values; 140,000 compounds, 3.1% hits;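 active = readout at or below -70, meaning at least 70% loss of cells showing the perinucleolar compartment, a nuclear body marking cancer cells; inconclusive = readout between -30 and a set limit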;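 also: plate controls were DMSO wells for no effect and camptothecin positive control wells for full effect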
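Compounds are pinned in duplicate onto adhered PC3M cells stably expressing GFP-tagged PTB and incubated 16 h at 37 C. Cells are then fixed, nuclei stained with Hoechst, and PNC-positive cells counted.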
ALDH1A1 inh: qHTS Assay for Inhibitors of Aldehyde Dehydrogenase 1 (ALDH1A1); Potency, µM (titrated, usually from 75.3 µM), for inactives: top-dose activity, negative = inhibition, most hits filed as inhibitors; AID 1030, 2008; Purified ALDH1A1, NADH fluorescence, propionaldehyde substrate; 220,000 compounds, 7.3% hits; Aldehyde dehydrogenase 1A1 (Homo sapiens), P00352;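 also: potency is read from the fitted curve at half-maximal effect; plate controls were no enzyme wells and a reference inhibitor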
Target sequence (P00352 whole entry, looked up): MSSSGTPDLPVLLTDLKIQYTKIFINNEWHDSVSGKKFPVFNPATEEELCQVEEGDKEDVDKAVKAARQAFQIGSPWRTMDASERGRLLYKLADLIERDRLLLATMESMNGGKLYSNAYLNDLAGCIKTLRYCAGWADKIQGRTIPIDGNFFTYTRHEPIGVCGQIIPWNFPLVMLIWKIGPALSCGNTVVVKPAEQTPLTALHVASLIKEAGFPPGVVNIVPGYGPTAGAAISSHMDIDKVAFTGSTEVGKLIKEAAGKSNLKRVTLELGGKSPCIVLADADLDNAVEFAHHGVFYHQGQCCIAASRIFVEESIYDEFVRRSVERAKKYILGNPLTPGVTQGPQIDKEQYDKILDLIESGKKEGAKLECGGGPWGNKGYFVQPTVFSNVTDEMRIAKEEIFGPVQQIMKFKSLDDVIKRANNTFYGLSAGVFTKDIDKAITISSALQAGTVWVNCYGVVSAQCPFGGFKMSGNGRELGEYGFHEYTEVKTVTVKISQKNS
ALOX12 inhib: qHTS Assay for Inhibitors of 12-hLO (12-human lipoxygenase); purified 12-hLO, xylenol orange hydroperoxide absorbance; Potency, µM (doses to about 57.1 µM), for inactives: at the top dose activity change, negative = inhibition, hits mostly inhibitors; 150,000 compounds, 0.12% hits; active = well fitted inhibition curve with a large enough effect; inconclusive = small, poorly fitted or top-dose-only effect; also: potency is read from the fitted curve at half-maximal effect; nearly all actives have a fitted effect of over 55% in size
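Purified human 12hLO (150 nM), preincubated 15 min with compound, then 40 uM arachidonic acid for 30 min, room temperature, Hepes pH 7.0 with 0.01% Triton X-100. Hydroperoxide detected by ferrous iron/xylenol orange; 573/405 nm absorbance ratio gives reaction progress.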
HPGD inh: qHTS Assay for Inhibitors of HPGD (15-Hydroxyprostaglandin Dehydrogenase); 15-hydroxyprostaglandin dehydrogenase [NAD(+)] (Homo sapiens), P15428; purified HPGD, NADH fluorescence kinetic, PGE2 substrate; Potency, µM, for inactives: at the top dose activity change, negative = inhibition, usual class: inhibitors; 150,000 compounds, 4.3% hits; also: potency is read from the fitted curve at half-maximal effect
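NADH formation kinetics: reaction with 30 uM PGE2 and 1 mM NAD+ (final), 20 nM enzyme, Tris-HCl pH 8 with Tween 20, after 15 min compound preincubation at room temperature. Fluorescence change, last versus first of five reads.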
An asterisk follows results filed as active; [ ] = remark or other dose. Unless noted, calls follow the shape of the dose curve; as a rule, active = well fitted inhibition curve with a large enough effect (not every such curve was filed as active); inconclusive = small, poorly fitted or top-dose-only effect, or another doubt; inactive = no such curve, though single readings can be large or run the other way. Unless noted, % is scaled to controls: 0 for no effect and ±100 for the full control effect.

For O=c1[nH]c(SCc2cccc(F)c2)nc2c1CCCC2 the results were LMNA splice mod 5.0%, PNC assembly inh -17.4, ALDH1A1 inh -10.0%, ALOX12 inhib 1.2% and HPGD inh 7.08µM*.
CC(=NCCCNC1CCCCC1)C1=C(O)CC(C)(C)CC1=O was read as LMNA splice mod 8.0%, PNC assembly inh -15.7, ALDH1A1 inh 28.2µM*, ALOX12 inhib -1.6% and HPGD inh -4.0%.
Screening CC(OC(=O)c1ccco1)C(=O)Nc1ccc(Cl)cn1 (centres undefined) returned LMNA splice mod 8.3%[46 µM] and ALDH1A1 inh -0.7%.
Screening Oc1ccc(/C=N/n2c(-c3ccco3)csc2=Nc2cccnc2)c(O)c1 returned LMNA splice mod 11.9%, PNC assembly inh -6.6, ALDH1A1 inh -5.5%, ALOX12 inhib 1.7% and HPGD inh -13.6%.
Screening Cc1ccn2cc(CSc3ccccc3)nc2c1 returned LMNA splice mod -5.4%, PNC assembly inh -111.7*, ALDH1A1 inh 4.8%, ALOX12 inhib 0.9% and HPGD inh -11.5%.
CCN(CC)c1ccc(C(=O)NNC(=O)CCl)cc1 was read as ALDH1A1 inh 10µM*.
For COc1ccc(-c2cnnn2-c2ccc(NC(=O)c3ccccc3OC)cc2)cc1 the results were LMNA splice mod -3.5%[46 µM].
`CCc1ccc(NC(=O)NCCc2c(C)nn(C)c2C)cc1` gave LMNA splice mod 10.4%[46 µM].
`Cc1cccc2c1OCC/C2=N\NC(=O)COc1ccccc1` gave LMNA splice mod 0.3%, PNC assembly inh 39.9, ALDH1A1 inh -2.2%, ALOX12 inhib -3.1% and HPGD inh -7.2%.
CN(C1=NS(=O)(=O)c2ccccc21)c1ccc(OC(=O)c2ccncc2)cc1 was read as ALDH1A1 inh -4.5%.
Screening O=C(CCNc1ccc(F)cc1)c1ccco1 returned LMNA splice mod inconclusive, PNC assembly inh 1.6, ALDH1A1 inh 1.41µM*, ALOX12 inhib 6.6% and HPGD inh -2.0%.
For CCN(CC)S(=O)(=O)c1cccc(NC(=O)/C=C/c2ccc([N+](=O)[O-])cc2)c1 the results were LMNA splice mod inconclusive, PNC assembly inh -26.2, ALDH1A1 inh 3.2%, ALOX12 inhib -3.8% and HPGD inh -4.1%.
`CCCCn1c(=O)[nH]c(=O)c2c1nc(-c1ccccc1F)n2Cc1ccccc1` gave LMNA splice mod 4.9%[46 µM] and ALDH1A1 inh inconclusive.
Screening CCc1c(C)sc(NC(=O)CSc2nc3c(c(C(F)(F)F)n2)CCc2ccccc2-3)c1C#N returned LMNA splice mod 3.5%, PNC assembly inh -28.8, ALDH1A1 inh 22.4µM*, ALOX12 inhib -3.0% and HPGD inh 22.4µM*.
COC(=O)C1=C(Cn2cnc3ccccc32)NC(=O)NC1c1cc(C)ccc1C (centres undefined) was read as LMNA splice mod -13.2%, PNC assembly inh -103.4*, ALDH1A1 inh 4.4%, ALOX12 inhib 6.4% and HPGD inh -13.9%.
COc1ccc(OC)c(C(=O)CN2CCN(S(=O)(=O)c3ccc(Br)cc3)CC2)c1 was read as LMNA splice mod -6.9%, PNC assembly inh -0.8, ALDH1A1 inh 1.58µM*, ALOX12 inhib -14.0% and HPGD inh -29.5%.
O=C(CSc1nc2ccccc2s1)N1CCN(C(=O)c2ccco2)CC1 was read as LMNA splice mod -14.7%, PNC assembly inh -16.6, ALDH1A1 inh 14.1µM*, ALOX12 inhib 0.2% and HPGD inh -27.5%.
Cc1[nH][nH]c(=O)c1C(c1ccc(O)c([N+](=O)[O-])c1)c1c(C)[nH][nH]c1=O was read as LMNA splice mod 4.0%, PNC assembly inh -3.6, ALDH1A1 inh inconclusive, ALOX12 inhib -4.7% and HPGD inh -7.4%.
COc1ccc(C2Oc3cc(OC)cc(OC)c3CC2O)cc1 (centres undefined) was read as LMNA splice mod -9.6%, ALDH1A1 inh -7.2%, ALOX12 inhib -2.8% and HPGD inh -18.5%.
For CCC(Sc1nc(C)cc(=O)[nH]1)C(=O)Nc1sc2c(c1C#N)CCCC2 (centres undefined) the results were LMNA splice mod inconclusive, PNC assembly inh 24.4, ALDH1A1 inh inconclusive, ALOX12 inhib -10.5% and HPGD inh -11.4%.
Screening CSc1ccc(S(=O)(=O)N2CCN(Cc3ccc4c(c3)OCO4)CC2)cc1 returned LMNA splice mod inconclusive, PNC assembly inh 7.6, ALDH1A1 inh 14.1µM*, ALOX12 inhib 2.5% and HPGD inh -3.3%.
O=C(CCc1ccccc1)Nc1cc2c(cc1Cl)OCCO2 was read as LMNA splice mod -10.4%, PNC assembly inh -109.0*, ALDH1A1 inh 1.6%, ALOX12 inhib -1.2% and HPGD inh inconclusive.
For C[C@]12CC[C@H](O)CC1=CC[C@H]1[C@@H]2CC[C@@]2(C)C(N(CCO)CCO)CC[C@@H]12 (some centres undefined) the results were ALDH1A1 inh 2.0%[13.5 µM] and HPGD inh -0.8%.
For Cc1cccc(CNC(=O)CN2C(=O)CCn3nc(-c4cn(C)c5ccccc45)cc32)c1 the results were LMNA splice mod -6.9%[46 µM].
For COc1ccc(C(=O)Cn2nnc(-c3ccccc3NC(=O)C(F)(F)F)n2)cc1 the results were LMNA splice mod -5.5%, PNC assembly inh 23.8, ALDH1A1 inh -3.0%, ALOX12 inhib -7.9% and HPGD inh -6.5%.
Screening O=C(c1csnn1)N1CCC[C@@]2(CCN(c3ccncc3)C2)C1 returned ALDH1A1 inh -6.4%, ALOX12 inhib 2.6% and HPGD inh -10.2%.
Screening CC(C)C(=O)NC(=S)Nc1ccc(S(=O)(=O)Nc2ccccc2)cc1 returned LMNA splice mod inconclusive, PNC assembly inh inconclusive, ALDH1A1 inh inconclusive, ALOX12 inhib -11.8% and HPGD inh -6.0%.
Screening Cc1cc(S(=O)(=O)Nc2cccc(Cl)c2)c(C)s1 returned LMNA splice mod 18.4%[9.22 µM] and ALDH1A1 inh -7.0%.
`COc1ccc2c(c1)CCc1c(C(=O)N3CCCCCC3)noc1-2` gave LMNA splice mod -0.8%, PNC assembly inh 24.7, ALDH1A1 inh inconclusive, ALOX12 inhib -8.3% and HPGD inh 10µM*.
`Oc1sc(C=Nc2ccccc2)c2ccccc12` gave LMNA splice mod 6.4%, PNC assembly inh 26.2, ALDH1A1 inh 22.4µM*, ALOX12 inhib inconclusive and HPGD inh -24.4%.
COc1ccc(NC(=O)NC(C)c2c(-n3cccc3)sc3c2CCN(C)C3)c(OC)c1 (centres undefined) was read as LMNA splice mod 4.0%[46 µM].
Screening Cc1ccc(-n2nnnc2SCC(=O)c2cc(C)n(CC3CCCO3)c2C)cc1 (centres undefined) returned LMNA splice mod 7.7%, PNC assembly inh -3.8, ALDH1A1 inh -0.1%, ALOX12 inhib -2.9% and HPGD inh -2.0%.
